Measurements published in publication PMC4336329 (PLoS ONE, 2015).
About 14,000 (4.5%) of roughly 310,000 compounds showed an effect of 50% or more. Effects have a minus sign here. What follows is part of a selection rich in strong results, with near analogues and random picks from the rest.

The compounds below were run against human ether-à-go-go-related gene (hERG) potassium channel (human, UniProt Q12809) (assay: primary screen, population patch clamp on CHO cells stably expressing hERG; higher = less effect of the substance).
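Also: peak tail current of the secondary pulse compared with the same well before compound.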

Sequence of human ether-à-go-go-related gene (hERG) potassium channel (Q12809 whole entry, looked up): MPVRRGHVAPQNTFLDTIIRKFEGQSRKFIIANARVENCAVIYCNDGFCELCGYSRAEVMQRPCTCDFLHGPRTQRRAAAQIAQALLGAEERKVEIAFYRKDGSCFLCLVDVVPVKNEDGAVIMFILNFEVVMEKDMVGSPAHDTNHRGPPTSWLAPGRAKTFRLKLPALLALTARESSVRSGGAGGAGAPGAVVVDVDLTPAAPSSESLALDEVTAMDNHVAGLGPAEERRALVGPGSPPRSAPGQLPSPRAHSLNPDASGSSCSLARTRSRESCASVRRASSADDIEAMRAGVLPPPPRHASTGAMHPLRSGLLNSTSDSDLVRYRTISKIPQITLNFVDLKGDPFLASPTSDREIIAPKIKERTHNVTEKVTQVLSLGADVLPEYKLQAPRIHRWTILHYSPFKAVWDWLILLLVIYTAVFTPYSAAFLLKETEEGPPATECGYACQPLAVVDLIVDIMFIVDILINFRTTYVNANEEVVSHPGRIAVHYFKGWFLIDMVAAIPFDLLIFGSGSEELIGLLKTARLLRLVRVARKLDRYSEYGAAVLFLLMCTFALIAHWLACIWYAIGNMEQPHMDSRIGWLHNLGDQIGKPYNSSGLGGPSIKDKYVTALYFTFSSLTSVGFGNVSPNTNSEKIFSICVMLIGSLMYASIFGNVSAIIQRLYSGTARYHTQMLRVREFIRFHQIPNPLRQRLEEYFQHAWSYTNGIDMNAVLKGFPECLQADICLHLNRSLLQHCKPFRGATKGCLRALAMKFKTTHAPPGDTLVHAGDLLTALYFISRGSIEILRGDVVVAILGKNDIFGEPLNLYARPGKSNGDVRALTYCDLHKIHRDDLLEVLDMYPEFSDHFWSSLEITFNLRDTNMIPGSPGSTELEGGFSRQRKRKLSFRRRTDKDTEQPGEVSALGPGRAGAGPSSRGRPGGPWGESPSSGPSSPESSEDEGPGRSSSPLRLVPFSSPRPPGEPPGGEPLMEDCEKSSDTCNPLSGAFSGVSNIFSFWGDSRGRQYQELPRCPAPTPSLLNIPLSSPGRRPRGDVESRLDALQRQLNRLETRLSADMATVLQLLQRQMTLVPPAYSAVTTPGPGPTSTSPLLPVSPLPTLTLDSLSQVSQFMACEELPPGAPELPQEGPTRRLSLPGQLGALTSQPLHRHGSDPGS

| Compound | hERG current change (%, negative = inhibition) at 10uM [%] |
| --- | --- |
| O=C(CSc1ccc(Cl)cc1)N1CCN(c2ccc([N+](=O)[O-])cc2Cl)CC1 | -59.2 |
| Cc1ccnc(NC(=O)c2cccc(S(=O)(=O)N3CCOCC3)c2)c1 | -18.9 |
| Cn1c(C(=O)N2CCCC(C(=O)NCc3cccs3)C2)cc2sccc21 (centres unmarked) | -16.1 |
| CN(C)N1C(=O)CC(C)(c2ccc([N+](=O)[O-])cc2)C1=O (centres unmarked) | -0.575 |
| CCOC(CCn1c(SCc2ccc([N+](=O)[O-])cc2)nc2ccccc2c1=O)OCC | -39 |
| CCCCn1c(SC(C)C(N)=O)nc2cc(C(=O)OC)ccc2c1=O (centres unmarked) | -1.48 |
| CSc1nc(C)c2c(n1)N(c1ccc(F)cc1)CC2 | 19.8 |
| COc1cc(OC)cc(C(=O)NCC2CCCN(Cc3cccc(C(C)=O)c3)C2)c1 (centres unmarked) | -25.3 |
| NC(N)=NC(=O)c1nc(Cl)c(N2CCCCCC2)nc1N | -58.6 |
| Cc1cc(N2CCN(C(=O)c3ccco3)CC2)n2nc(C)nc2n1 | -44 |
| COc1ccc([C@H]2CC(=O)C=C(c3cccc(C(C)C)c3)C2)cc1 | -2.79 |
| O=[N+]([O-])c1ccc(N2CCN(CCOCCO)CC2)c([N+](=O)[O-])c1 | -45.6 |
| Cc1cc(C(=O)COC(=O)C2CCN(C(=O)c3ccc(Cl)cc3)CC2)c(C)n1CC1CCCO1 (centres unmarked) | -15.2 |
| FC(F)(F)c1cccc(Cc2noc(CN3CCCC(CN4CCCC4)C3)n2)c1 (centres unmarked) | -45.5 |
| N#CCSc1nnc(C2CCCCC2)n1-c1ccccc1 | 4.45 |
| Cc1cc(C)cc(NC(=O)CCC(=O)Nc2cc(C)on2)c1 | 8.01 |
| Cc1c(Br)c([N+](=O)[O-])nn1CC(=O)N1CCN(Cc2ccccc2)CC1 | -56.4 |
| CC(C)C(=O)Nc1sc2c(c1C(N)=O)CCN(Cc1ccccc1)C2.Cl | -108 |
| CCOC(=O)c1sc(N(Cc2ccccc2)C(=O)CCl)nc1C | -6.21 |
| CCCCOc1ccc(-n2nc(C)cc2C)nn1 | -16.3 |

| Compound | hERG current change (%, negative = inhibition) at 10uM [%] |
| --- | --- |
| COc1cc(-c2noc(C)c2-c2ccc3[nH]ccc3c2)cc(OC)c1OC | 8.02 |
| Cc1noc(/C=C/c2ccco2)c1S(=O)(=O)N1CCC(C(=O)N(C)Cc2ccccc2)CC1 | -4.68 |
| O=C(CCCn1c(=O)[nH]c2cc(Cl)ccc2c1=O)NCCN1CCN(c2ccccc2)CC1 | -48.4 |
| CCc1ccc(CN2CCCC(CNC(=O)c3cc(OC)cc(OC)c3)C2)cc1 (centres unmarked) | -69.9 |
| O=C(O)c1ccc(NC(=O)c2ccccc2NC(=O)c2cccc(F)c2)cc1 | 20.2 |
| COC(=O)Cc1[nH]n(-c2nc3ccccc3s2)c(=O)c1C(C)=O | 21.6 |
| Cc1nn(-c2ccccc2)c(Cl)c1C1C(C#N)=C(N)Oc2c1c(=O)oc1ccccc21 (centres unmarked) | 6.87 |
| CN1CCc2ccc(NC(=O)c3ccc(C(F)(F)F)cc3)cc2C1 | -53.8 |
| Cc1ccccc1S(=O)(=O)Cc1ccc(C(=O)NCCc2ccccc2)o1 | -30.6 |
| O=C(C[n+]1cc(-c2ccc(F)cc2)n2c1CCC2)Nc1nc(-c2ccccc2)cs1.[Cl-] | -11.1 |
| Cc1ccc(CN2CCSCC2)cc1 | 17.4 |
| COc1ccc(CCNC(=O)CCC(=O)Nc2nnc(C(C)C)s2)cc1OC | 10.4 |
| O=C(CCCSc1nnc(-c2cccs2)n1CC1CCCO1)c1ccccc1 (centres unmarked) | -65.1 |
| O=C1c2ccccc2C(=O)N1CN(C(=O)COc1ccc(Cl)cc1Cl)c1cccc(F)c1 | 1.4 |
| Fc1ccc(Cn2nnnc2C(c2ccc(Cl)cc2)N2CC=C(c3ccc(F)cc3)CC2)cc1 (centres unmarked) | 10.1 |
| Cc1nc2ccccc2c(N)c1C(=O)/C=C/c1ccccc1 | -79.7 |
| Cc1cc(C(F)(F)F)nc(CCNCc2c(C(=O)N3CCCC3)nc3ccccn23)n1 | -14.4 |
| CCC(C)(C)NC(=O)C(c1ccc(OC)cc1)N(C(=O)CCC(=O)Nc1cc(C)on1)C(C)(C)C (centres unmarked) | -27.1 |
| O=C(O)CCCNC(=O)Cc1ccccc1 | 5.08 |
| CCOC(=O)c1c(CN(C)C)n(-c2ccccc2)c2cc(Br)c(O)cc12.Cl | -75.8 |

| Compound | hERG current change (%, negative = inhibition) at 10uM [%] |
| --- | --- |
| COc1cccc(NC(=O)CN(C)C(C)C(=O)Nc2ccc(C#N)cc2)c1 (centres unmarked) | -59.3 |
| Cl.O=C1CSC(c2cn(-c3ccccc3)nc2-c2ccc3c(c2)OCCO3)N1CCN1CCOCC1 (centres unmarked) | -21.2 |
| O=C(c1ccc(Cl)c(S(=O)(=O)N2CCCCCC2)c1)N1CCCCC1 | -20.7 |
| CCOCCCNC(=O)CCc1nnc2ccc(N3CCCCC3)nn12 | 11.1 |
| Cc1ccc(C(C)(C)C)cc1S(=O)(=O)Nc1nc2ccccc2nc1Cl | -33.6 |
| CN(C)C(CNC(=O)c1cccs1)c1cccnc1 (centres unmarked) | 18.7 |
| CCc1ccccc1Nc1nc(N)nc(COC(=O)CCS(=O)(=O)c2ccccc2)n1 | -10.5 |
| O=C(NCCC1=CCCCC1)c1c(O)nc2ccccn2c1=O | 0.215 |
| COc1ccc(CCNC(=O)C(=O)NCC2CCCO2)cc1 (centres unmarked) | -0.535 |
| COc1ccc(N(C)C(=O)c2cc3c(s2)-c2ccccc2S(=O)(=O)C3)cc1 | -39.9 |
| O=C(CCCn1c(=S)[nH]c2ccsc2c1=O)Nc1ccc2c(c1)OCO2 | 17.2 |
| COc1ccccc1NC(=S)NCC1CCCO1 (centres unmarked) | 8.94 |
| COc1ccc(-c2c[n+](CC(=O)N3c4ccccc4Sc4ccccc43)c3n2CCC3)cc1.[Cl-] | -38.2 |
| COc1ccc(CCn2c(=N)c(C(=O)NC3CCCCC3)cc3c(=O)n4ccccc4nc32)cc1 | -79.4 |
| CN1C(=O)C(CC(=O)O)S/C1=N\N=C\c1ccc(O)cc1O (centres unmarked) | 6.03 |
| COc1ccc(C(=O)N2CCC(C(=O)Nc3ccc(OC)c(OC)c3)CC2)cc1 | 1.37 |
| CCOC(=O)c1cc2c(=O)n3ccccc3nc2n(Cc2ccco2)c1=NC(=O)c1ccccc1OCC | -50 |
| O=C(NCc1ccco1)c1cc2sccc2n1Cc1ccccc1 | -15.7 |
| O=C(CCCN1C(=O)/C(=C/c2ccc(F)cc2)SC1=S)NCCCn1ccnc1 | -71 |
